Measurements from PubChem BioAssay (NCI).
This is part of a sample that, as a whole, favours compounds with a hit. Of some 79,000 tested, about 15% had one in any assay. Unmarked numbers belong to inactive results. No stated cut-off is given here; in the data, active means growth inhibition above about 70%; inactive means the rest.

Assay: NCI Yeast Anticancer Drug Screen. Data for the cln2 rad14 strain (AID 165);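 further: 0% = growth equal to vehicle treated cultures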
Details: S. cerevisiae cln2 rad14 strain, at 50.0 µM, active compounds read high
How it was run: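 Strain: cln2 rad14 yeast, altered in cell cycle control and DNA damage repair. Read-out: growth inhibition vs vehicle.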

Compound | growth inhibition
COc1ccc2c(c1)Sc1c(Cl)c3c(c(Cl)c1=N2)Sc1cc(OC)ccc1N=3 | 21.7%
COc1nc(NC2OC(COC(C)=O)C(OC(C)=O)C(OC(C)=O)C2OC(C)=O)c(C(=O)CCl)c(=O)[nH]1 (stereo not given) | -0.4%
O=C(O)C(Cc1ccc2c(c1)CCC2)(Cc1ccc2c(c1)CCC2)C(=O)O | 33.3%
Clc1cccc(Cl)c1C1SCc2nc3ncccc3n21 (stereo not given) | 16.9%
COc1cccc(C2N(Cc3ccccc3OC)CCCN2Cc2ccccc2OC)c1 | 21.8%
O=C(O)CC1CC2CC(=O)C1C2 (stereo not given) | -1.2%
CSCCCCCSC | 0.45%
CCOC(=O)C1=C(C)NC(=O)NC1c1ccc(N(C)C)cc1 (stereo not given) | 21.6%
CCc1cccc(CC)c1N=Cc1ccccc1O | 16.1%
NC(=O)c1cc(Cl)ccc1O | 3.1%
c1ccc(CCc2cccnc2)nc1 | 50%
Nc1c2cc3c(cc2c[n+]2ccc4ccccc4c12)OCO3 | 19.9%
O=C1CCCC/C1=C1/SC(=Nc2ccccc2)C(=Nc2ccccc2)N1c1ccccc1 | 31%
CCCOc1ccc(OCC(=O)c2ccccc2)cc1 | 5.3%
CCCCOC(=O)NC(=O)c1cc2cc(I)cc(I)c2oc1=O | -50.2%
N#CCCCCBr | -50.7%
O=C1OC(=O)c2c1ccc1ccccc21 | -8.35%
CCOC(=O)C[n+]1ccc(C(=O)OCC)cc1 | 2.3%
C=C1OC(=O)C(N)=C1C(C)=O | -5.2%
CN(/N=C(\C(=O)O)c1ccccc1)C1=NCCN1 | 41.2%

Compound | growth inhibition
NNC(=O)CC(=O)Nc1ccccc1F | 7.15%
CC(C)c1ccc(/C=C/C(=O)c2ccc([N+](=O)[O-])cc2)cc1 | -13.3%
O=C(O)c1cccc(CO)c1O | -17.4%
COC(=O)C(C)(Cc1ccc2c(c1)nnn2C(C)=O)NC(C)=O (stereo not given) | -2.45%
CC[C@@]12CCC(=S)N(CCSc3ccccc3)[C@@H]1c1c(n(S(=O)(=O)c3ccc(OC)cc3)c3ccccc13)CC2 | -15.9%
CC(=O)OCC1OC(n2ncnc2CI)C(OC(C)=O)C(OC(C)=O)C1OC(C)=O (stereo not given) | 16.9%
Cc1c(O)cc(O)c(C=O)c1C | 4.5%
Cc1cccc(C)c1NC(=O)/C(=N/NC(N)=S)C(C)C(=O)c1ccc(Cl)cc1 (stereo not given) | 13.3%
O=C1C=C/C(=N/c2ccc(O)o2)c2ccccc21 | 8.4%
Clc1ccccc1N=NNc1ccccc1Cl | -29.5%
NC1(c2ccccc2)CON=C(c2ccccc2)C1 (stereo not given) | -15.8%
CC(=S)NNC(=O)c1ccncc1 | -1.15%
COc1ccc(OC)c(C(N)=O)c1 | 0.95%
Clc1ccc(N=Cc2ccccc2)cn1 | -14.4%
O=C1Cc2c([nH]c3c(Cl)cccc23)-c2ccccc2N1 | 21.8%
N#CC(CC(=O)c1ccccc1)c1ccccc1Cl (stereo not given) | 17.6%
CCOC(=O)N1Cc2cc3ccc(OC)cc3nc2C1 | -10%
Cc1ccc2ccccc2c1C(=O)c1ccccc1Cc1cccc2ccccc12 | 2.2%
Cn1c(=O)c2c(nc(NCCO)n2Cc2ccccc2)n(C)c1=O | 18.3%
Cc1cc(S(=O)(=O)Nc2nnc3c4ccccc4cnn23)c(S)cc1Cl | 2.7%

Assay: NCI Yeast Anticancer Drug Screen. Data for the bub3 strain (AID 167)
Details: S. cerevisiae bub3 mutant strain, at 50.0 µM, active compounds read high
How it was run: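 Whole-cell yeast assay. The mutant strain was incubated with compounds, and growth inhibition was determined by comparison with vehicle-treated cells.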

Compound | growth inhibition
COc1ccc2c(c1)Sc1c(Cl)c3c(c(Cl)c1=N2)Sc1cc(OC)ccc1N=3 | -2.2%
COc1nc(NC2OC(COC(C)=O)C(OC(C)=O)C(OC(C)=O)C2OC(C)=O)c(C(=O)CCl)c(=O)[nH]1 (stereo not given) | -2.2%
O=C(O)C(Cc1ccc2c(c1)CCC2)(Cc1ccc2c(c1)CCC2)C(=O)O | 22.8%
Clc1cccc(Cl)c1C1SCc2nc3ncccc3n21 (stereo not given) | 10.6%
COc1cccc(C2N(Cc3ccccc3OC)CCCN2Cc2ccccc2OC)c1 | -5.8%
O=C(O)CC1CC2CC(=O)C1C2 (stereo not given) | -23.6%
CSCCCCCSC | -3.75%
CCOC(=O)C1=C(C)NC(=O)NC1c1ccc(N(C)C)cc1 (stereo not given) | 30.6%
CCc1cccc(CC)c1N=Cc1ccccc1O | 10.8%
NC(=O)c1cc(Cl)ccc1O | -4.05%
c1ccc(CCc2cccnc2)nc1 | -6.1%
Nc1c2cc3c(cc2c[n+]2ccc4ccccc4c12)OCO3 | 43.9%
O=C1CCCC/C1=C1/SC(=Nc2ccccc2)C(=Nc2ccccc2)N1c1ccccc1 | 19.1%
CCCOc1ccc(OCC(=O)c2ccccc2)cc1 | 61.5%
CCCCOC(=O)NC(=O)c1cc2cc(I)cc(I)c2oc1=O | -10.6%
N#CCCCCBr | 15.6%
O=C1OC(=O)c2c1ccc1ccccc21 | 0.95%
CCOC(=O)C[n+]1ccc(C(=O)OCC)cc1 | 11.1%
C=C1OC(=O)C(N)=C1C(C)=O | 3.9%
CN(/N=C(\C(=O)O)c1ccccc1)C1=NCCN1 | -1.4%

Compound | growth inhibition
NNC(=O)CC(=O)Nc1ccccc1F | 0.85%
CC(C)c1ccc(/C=C/C(=O)c2ccc([N+](=O)[O-])cc2)cc1 | 20.9%
O=C(O)c1cccc(CO)c1O | 6.75%
COC(=O)C(C)(Cc1ccc2c(c1)nnn2C(C)=O)NC(C)=O (stereo not given) | 22.6%
CC[C@@]12CCC(=S)N(CCSc3ccccc3)[C@@H]1c1c(n(S(=O)(=O)c3ccc(OC)cc3)c3ccccc13)CC2 | 0.7%
CC(=O)OCC1OC(n2ncnc2CI)C(OC(C)=O)C(OC(C)=O)C1OC(C)=O (stereo not given) | 4.15%
Cc1c(O)cc(O)c(C=O)c1C | -2.45%
Cc1cccc(C)c1NC(=O)/C(=N/NC(N)=S)C(C)C(=O)c1ccc(Cl)cc1 (stereo not given) | 4.5%
O=C1C=C/C(=N/c2ccc(O)o2)c2ccccc21 | 17.8%
Clc1ccccc1N=NNc1ccccc1Cl | 6.35%
NC1(c2ccccc2)CON=C(c2ccccc2)C1 (stereo not given) | 1.4%
CC(=S)NNC(=O)c1ccncc1 | -20.1%
COc1ccc(OC)c(C(N)=O)c1 | 0.85%
Clc1ccc(N=Cc2ccccc2)cn1 | 6.55%
O=C1Cc2c([nH]c3c(Cl)cccc23)-c2ccccc2N1 | 4.5%
N#CC(CC(=O)c1ccccc1)c1ccccc1Cl (stereo not given) | 40.4%
CCOC(=O)N1Cc2cc3ccc(OC)cc3nc2C1 | -24.4%
Cc1ccc2ccccc2c1C(=O)c1ccccc1Cc1cccc2ccccc12 | 4.55%
Cn1c(=O)c2c(nc(NCCO)n2Cc2ccccc2)n(C)c1=O | 8.45%
Cc1cc(S(=O)(=O)Nc2nnc3c4ccccc4cnn23)c(S)cc1Cl | -15.8%
